Article PMC12136788
Whole data set: some 5,800 sequences, median “enrichment r” near 0.68, cut for the highest 2% near 11. These entries were drawn from the full list.

T1: UNK ZnF1-6 (called full-length) (human, UniProt Q9C0B0 30-357)
T1 sequence: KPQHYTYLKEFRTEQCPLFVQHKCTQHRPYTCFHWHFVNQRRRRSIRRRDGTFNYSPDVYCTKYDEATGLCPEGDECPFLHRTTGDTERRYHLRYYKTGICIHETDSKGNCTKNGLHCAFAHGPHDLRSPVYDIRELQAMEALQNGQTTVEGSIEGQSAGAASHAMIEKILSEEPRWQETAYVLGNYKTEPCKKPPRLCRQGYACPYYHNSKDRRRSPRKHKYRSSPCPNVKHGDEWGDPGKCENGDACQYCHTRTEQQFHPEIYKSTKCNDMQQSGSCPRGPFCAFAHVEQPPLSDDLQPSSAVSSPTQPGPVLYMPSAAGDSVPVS

B1: chr20:35276351:35277713:-|three_prime_utr|ENSG00000126005|control|control|control (ssRNA)
RNA: GGGAGUUCUACAGUCCGACGAUCCUCCUCUCCCCACGUCCCUGCGUCUCUUACACCCCCUCCCACCCGAGGCUCCCCAGAGAUAGCAGAGAAUUCGAAGAGGUCGCCGGGGACUGGAAAGAAGUCCCGGCAGGGCCGCCUUCGCAACAGAGGAUUGAGCAUCA
B2: chr2:42328916:42329027:+|CDS|ENSG00000143924|unk|FALSE|unique (ssRNA)
RNA: GGGAGUUCUACAGUCCGACGAUCAGAAGGAUCUGAUGGGACAGAUAUCAAUGCACUGGUGCGAUCCCACAAUAGAAAGGUGAUAGCUGUUGCCGAUGACUUUUGUAAAGUCCAUCUGUUUCAGUAUCCCUGCUCCAAAGCAAACAACAGAGGAUUGAGCAUCA
B3: chr1:28742582:28742694:+|CDS|ENSG00000198492|unk|FALSE|bound_elsewhere (ssRNA)
RNA: GGGAGUUCUACAGUCCGACGAUCAGCAACGGAGAGCCCCACUUCCUACCAGAUGCAAUGUUUGGGCAACCAGGAGCCCUAGGUAGCACUCCAUUUCUUGGUCAGCAUGGUUUUAAUUUCUUUCCCAGUGGGAUUGACUUCUCACAACAGAGGAUUGAGCAUCA
B4: chr1:235182574:235182675:-|CDS|ENSG00000054267|unk|FALSE|unique (ssRNA)
RNA: GGGAGUUCUACAGUCCGACGAUCUUUGACCAACAACAGAAAUGAUCUUAUUUCAAAGGAGGAACAGAACAGUUCAUCUUUGCUAGAAGAAAACAAAGUUCAUGCAGAUUUGGUAAUAUCCAAACCAGUGUCAAAAUCUCCAGACAACAGAGGAUUGAGCAUCA
B5: chr14:81473690:81473791:-|3pUTR|ENSG00000071537|msi1|total|mutant (ssRNA)
RNA: GGGAGUUCUACAGUCCGACGAUCCAGUGUUUUGGAAGUAUGCAUGCAGGCCUAUAAAUGAAAAACACAAUUCUUUAUGUGUACCGCAUGUGUAUUAAUGUCUAACUACAUACGCAAAAACUUCCUUUACAGAGGUUCGGACUACAACAGAGGAUUGAGCAUCA
B6: chr3:124966548:124966651:-|3pUTR|ENSG00000173706|unk|FALSE|bound_elsewhere (ssRNA)
RNA: GGGAGUUCUACAGUCCGACGAUCAGGAAGAAUGCAAAGUUCAGUAUUUCAAUACUUUGUAUUUUACUUGAAAUUACCCUUAGUAGCAUCUUUUUUUUCCUGUCUGAAAGCUUUUGUGUGGAUGAGAAGGGACAUUUCAUUUCCCAACAGAGGAUUGAGCAUCA
B7: chr1:225419324:225419425:-|CDS|ENSG00000143815|msi1|FALSE|unique (ssRNA)
RNA: GGGAGUUCUACAGUCCGACGAUCUUACAUAGCAACACAGUAUAGCCUUCGUCCAAGAAGAGAAGAAGUCAAAUUAAAAGAAAUAGAUUCUAAGGAAGAAAAAUACGUUGCAAAAGAACUGGCAGUGAGAACCUUUGAAGUGACCAACAGAGGAUUGAGCAUCA
B8: chr16:18841627:18841728:-|CDS|ENSG00000157106|msi1|FALSE|bound_elsewhere (ssRNA)
RNA: GGGAGUUCUACAGUCCGACGAUCUACAAUUAAUCGCCAAGAAACACCCCGGUUCCAUGCUCGACACUAUUCUGUAACACCACUAGGAACAAGAUCAGGACUAAUCCAGUGGGUAGAUGGAGCCACACCCUUAUUUGGUCUUUACAACAGAGGAUUGAGCAUCA
B9: chr15:65058426:65058617:-|CDS|ENSG00000103710|control|control|control (ssRNA)
RNA: GGGAGUUCUACAGUCCGACGAUCCUGAACUGGGCCCAUGCCUUCCUGGUGGUGUACAGCGUCGACAGCCGCCAGAGCUUUGAUAGCAGCAGCAGCUACCUGGAGCUGCUUGCCUUGCACGCGAAGGAGACACAGCGCAGCAUCCAACAGAGGAUUGAGCAUCA
B10: chr8:28970260:28970371:+|CDS|ENSG00000147421|unk|total|mutant (ssRNA)
RNA: GGGAGUUCUACAGUCCGACGAUCUCUUCCUCUACAGCUACAGCUUCCACACAGACGCAGCAUUCGGGAAUGUCCCCGUCACCCCGCAACAGUUAUGAUACUUCCCCACAGCCUUGCACUACCAAUCAAAAUGGGAGGGAGAAUCAACAGAGGAUUGAGCAUCA
B11: chr1:13148904:13149928:-|three_prime_utr|ENSG00000280267|control|control|control (ssRNA)
RNA: GGGAGUUCUACAGUCCGACGAUCCCUGGACCUGAGUGGCAUCAGACUGACCAAUUACAGUCUUGUGCCUCUCCAAAUUCUCCUAGAAAAAGUUGCAGCCACCCUUGAGUACCUGGAUUUAGAUGACUGUGGCAUCAUAGACUCCAACAGAGGAUUGAGCAUCA
B12: chr14:63372511:63372612:-|3pUTR|ENSG00000154001|unk|total|mutant (ssRNA)
RNA: GGGAGUUCUACAGUCCGACGAUCUGGGGAUGAGGGUGGGAUGGGAAAGGGAUGUAUGGAUGUUAUUGGCAUUUUUAAGUGUUCCGAGUUUUUUGGGGUUUGGGGUGGUUUUUUUUCCUUGUUUUCCUUUUUUCCUUUUAAUUGCAACAGAGGAUUGAGCAUCA
B13: chr5:74627411:74627511:-|3pUTR|ENSG00000171617|msi1_unk|total|mutant (ssRNA)
RNA: GGGAGUUCUACAGUCCGACGAUCUUUGUAAAACUGUUAUUUUUUUUUUUUUCACAAUGUGAAACUGAAGGUCAAUAAAUUAUCCGAGAUUUUCUCUUCAUUAUGUGUGUGGGUCUUCAUUUGAAUAAGACACAAUUUGAGGCACAACAGAGGAUUGAGCAUCA

Target: T1, UNK ZnF1-6 (called full-length)
Assay: nsRBNS (natural sequence RNA bind-n-seq); RBNS binding buffer (assumed for nsRBNS): 25 mM Tris pH 7.5, 150 mM KCl, 3 mM MgCl2, 0.01% Triton X-100, 500 ug/ml BSA, 20 U/ml SUPERase-In, 4 C; UNK is unkempt and MSI1 is Musashi-1; names of the RNAs are library labels; protein concentration not given here; high values mean tight binding

Binder | binding signal [enrichment R]
B1 | 0.869
B2 | 0.424
B3 | 0.665
B4 | 0.258
B5 | 0.563
B6 | 1.1
B7 | 0.538
B8 | 0.869
B9 | 0.597
B10 | 0.625
B11 | 0.577
B12 | 1.7
B13 | 0.75
